Test results reported in PubChem BioAssay (NCI).
This is part of a sample that, as a whole, favours compounds with a hit. Of some 79,000 tested, about 15% had one in any assay. A number with no mark means an inactive call. Activity calls are given as the source filed them. Rule as the data show it: active = growth inhibition above about 70%; inactive = the rest.

Columns and labels:
[1] = NCI Yeast Anticancer Drug Screen. Data for the rad50 strain (AID 155);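 also: 0% = growth of vehicle-only cultures of the same strain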; conditions: S. cerevisiae rad50 strain growth inhibition, stronger effect = higher value
Outline: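 Vehicle-treated cultures provide the reference for the growth inhibition reported for compound-exposed, repair-deficient yeast.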

[2] = NCI Yeast Anticancer Drug Screen. Data for the mec2-1 strain (AID 157); conditions: S. cerevisiae mec2-1 strain, stronger effect = higher value
Outline: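 Growth inhibition is read against vehicle-treated controls after compound exposure of the mec2-1 yeast strain, which is defective in DNA damage repair or cell cycle control.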

[3] = NCI Yeast Anticancer Drug Screen. Data for the sgs1 mgt1 strain (AID 161);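 also: 0% = growth of cultures given vehicle only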; conditions: S. cerevisiae sgs1 mgt1 strain, stronger effect = higher value
Outline: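 This yeast growth screen uses a strain with defined DNA-repair lesions; compound-treated growth is compared with vehicle-treated growth.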

[4] = NCI Yeast Anticancer Drug Screen. Data for the cln2 rad14 strain (AID 165);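 also: 0% = growth equal to vehicle treated cultures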; conditions: S. cerevisiae cln2 rad14 strain, stronger effect = higher value
Outline: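 Growth inhibition, relative to vehicle-treated controls, is the read-out. The test organism is a yeast strain with defined genetic alterations, cln2 rad14.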

[5] = NCI Yeast Anticancer Drug Screen. Data for the bub3 strain (AID 167); conditions: S. cerevisiae bub3 mutant strain, stronger effect = higher value
Outline: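 Mutant yeast screening strain plus compound; vehicle-treated cultures serve as the 0% inhibition reference.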

[6] = NCI Yeast Anticancer Drug Screen. Data for the mlh1 rad18 strain (AID 175); conditions: S. cerevisiae mlh1 rad18 strain growth inhibition, stronger effect = higher value
Outline: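 Cells of a genetically altered yeast strain, deficient in DNA damage repair, were treated with compound. Their growth was then compared with that of vehicle-treated cultures to give inhibition.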

[7] = at 5.0 µM (retest, dose inferred, filed as 0.5)
[8] = at 50.0 µM (retest, dose inferred, filed as 5.0)

| SMILES | growth inhibition [1, 7] | growth inhibition [1, 8] | growth inhibition ([1]; at 50.0 µM) | growth inhibition [2, 7] | growth inhibition [2, 8] | growth inhibition ([2]; at 50.0 µM) | growth inhibition [3, 7] | growth inhibition [3, 8] | growth inhibition ([3]; at 50.0 µM) | growth inhibition [4, 7] | growth inhibition [4, 8] | growth inhibition ([4]; at 50.0 µM) | growth inhibition [5, 7] | growth inhibition [5, 8] | growth inhibition ([5]; at 50.0 µM) | growth inhibition [6, 7] | growth inhibition [6, 8] | growth inhibition ([6]; at 50.0 µM) |
| --- | --- | --- | --- | --- | --- | --- | --- | --- | --- | --- | --- | --- | --- | --- | --- | --- | --- | --- |
| O=P1(N2CCCCC2)N(Cc2ccc(Cl)cc2)CCCN1Cc1ccc(Cl)cc1 | 59% | 96% (active) | 82% (active) | 65% | 97% (active) | 51.5% | 11% | 97% (active) | 29.1% | 31% | 96% (active) | 63.2% | 49% | 96% (active) | 6.75% | 69% | 90% (active) | 76.8% (active) |
| CC(=O)N[C@H]1CC[C@H]2[C@@H]3CCC4=CC(=O)CC[C@]4(C)[C@H]3CC[C@]12C | 5% | 94% (active) | 33.2% | -11% | 95% (active) | 94.5% (active) | 10% | -10% | 94.2% (active) | -8% | 97% (active) | 79.5% (active) | -1% | 97% (active) | 98% (active) | -4% | 95% (active) | 93.8% (active) |
| O=C1/C(=C(/Br)I)c2ccccc2-c2ccccc21 | 98% (active) | 87% (active) | 7.85% | 99% (active) | 91% (active) | 58.9% | 96% (active) | 94% (active) | 64.3% | 53% | 90% (active) | 44% | 99% (active) | 89% (active) | 75.7% (active) | 99% (active) | 88% (active) | 59% |
| CC[n+]1ccc(Nc2ccc(NC(=O)c3ccc(C(=O)Nc4ccc(Nc5cc[n+](CC)c(N)n5)cc4)cc3)cc2)nc1N | 24% | 98% (active) | 98.2% (active) | 30% | 99% (active) | 98.9% (active) | 26% | 99% (active) | 99% (active) | -3% | 98% (active) | 97.3% (active) | 28% | 96% (active) | 98% (active) | 50% | 99% (active) | 98.3% (active) |
| O=C(C[n+]1ccccc1)N=N/C(C(=O)Nc1c(Cl)c(O)c2ccccc2c1O)=C1/C(=O)Oc2cc(O)ccc2C1=O | 15% | 98% (active) | 97.3% (active) | 23% | 98% (active) | 95.8% (active) | 19% | 98% (active) | 93% (active) | -15% | 96% (active) | 68.5% | 24% | 98% (active) | 90.8% (active) | 27% | 97% (active) | 94.6% (active) |
| Cn1c2nc(-[n+]3ccccc3)nc-2c([O-])n(C)c1=O | 1% | 3% | -15.8% | 3% | 7% | -2.25% | -1% | 39% | 2.1% | -2% | 7% | 70% (active) | -1% | 0% | -6.95% | -1% | 8% | -8.75% |
